# Screening results deposited in PubChem BioAssay by National Center for Advancing Translational Sciences (NCATS).
# An excerpt weighted towards active compounds, which were near 2.4% of everything screened.
# WRN helicase inh = qHTS for Inhibitors of WRN Helicase; Potency, µM (series often up to 114 µM), for the others: at the top dose activity change, negative = inhibition, hits mostly inhibitors; WRN helicase unwinding, fluorescent forked duplex, kinetic; Bifunctional 3'-5' exonuclease/ATP-dependent helicase WRN (Homo sapiens), Q14191; 0.46% of 360,000 active; AID 651768, 2012; also: % is scaled to controls: 0 for no effect and ±100 for the full control effect; nearly all actives have a fitted effect of over 55% in size
#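 Enzyme (20 nM final) and test compound sit together 15 min at room temperature before substrate addition. Substrate is a single-forked duplex oligonucleotide (100 nM) labelled with fluorophore and quencher, with 2 mM ATP; helicase unwinding raises red fluorescence, read kinetically.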
# POLI inh = qHTS for Inhibitors of Polymerase Iota; Potency, µM (highest dose often 115 µM), for the others: top-dose activity, negative = inhibition, most hits filed as inhibitors; DNA polymerase iota (Homo sapiens), Q9UNA4; Pol iota fluorescent replication assay, 10 min; 1% of 390,000 active
#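 Fluorescent replication assay read twice, at 0 min and 10 min after adding 50 nM (final) substrate. Enzyme (10 nM) and compounds were first incubated 15 min at room temperature; enzyme-free buffer wells were negative controls.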
# FEN1 inh-1 = qHTS Assay for the Inhibitors of Human Flap endonuclease 1 (FEN1); P39748; Recombinant FEN1 flap cleavage, fluorescence, 15 min; Potency, µM (doses to about 114 µM), for the others: at the top dose activity change, negative = inhibition, hits mostly inhibitors; 0.35% of 390,000 active; AID 588795, 2011; also: % is scaled to controls: 0 for no effect and ±100 for the full control effect; nearly all actives have a fitted effect of over 65% in size
#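 Steps: FEN1 (10 nM) dispensed; compound added by pin tool; 15 min at room temperature; substrate added to 50 nM final; reads at 0 min and 15 min; data normalized and fitted (four-parameter Hill).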
# POLH inh = qHTS for Inhibitors of Polymerase Eta; DNA polymerase eta (Homo sapiens), Q9Y253; recombinant Pol eta, fluorescent DNA replication assay; Potency, µM (series often up to 114 µM), for the others: at the top dose activity change, negative = inhibition, most hits filed as inhibitors; 1.2% of 390,000 active; also: % is scaled to controls: 0 for no effect and ±100 for the full control effect
# Target sequence (Q9Y253 whole entry, looked up): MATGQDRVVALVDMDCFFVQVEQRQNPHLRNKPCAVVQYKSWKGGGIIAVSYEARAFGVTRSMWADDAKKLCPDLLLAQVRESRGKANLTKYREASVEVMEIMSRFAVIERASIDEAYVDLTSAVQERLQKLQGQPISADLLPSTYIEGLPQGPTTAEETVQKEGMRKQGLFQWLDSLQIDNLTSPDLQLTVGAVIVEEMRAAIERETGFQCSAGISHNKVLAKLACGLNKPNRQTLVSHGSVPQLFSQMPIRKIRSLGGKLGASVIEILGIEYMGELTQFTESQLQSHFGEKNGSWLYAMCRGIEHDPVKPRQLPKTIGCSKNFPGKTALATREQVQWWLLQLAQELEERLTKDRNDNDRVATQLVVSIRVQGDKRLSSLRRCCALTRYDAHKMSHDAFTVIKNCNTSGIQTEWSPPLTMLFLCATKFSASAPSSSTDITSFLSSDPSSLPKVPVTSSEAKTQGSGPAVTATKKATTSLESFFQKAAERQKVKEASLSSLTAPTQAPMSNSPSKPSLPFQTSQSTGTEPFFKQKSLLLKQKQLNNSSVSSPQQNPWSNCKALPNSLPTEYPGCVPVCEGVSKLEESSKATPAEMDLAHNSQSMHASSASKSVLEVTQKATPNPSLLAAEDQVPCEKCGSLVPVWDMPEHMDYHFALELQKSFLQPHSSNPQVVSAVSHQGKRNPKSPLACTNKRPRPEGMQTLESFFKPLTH
#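 Fluorescent replication assay: 50 nM final substrate added after a 15 min room-temperature compound preincubation with 10 nM enzyme. Signal taken at 0 min and again at 10 min.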
# POLB inh = qHTS Assay for Inhibitors of DNA Polymerase Beta; P06746; Pol beta primer extension/strand displacement, fluorescence kinetic; Potency, µM (doses to about 114 µM), for inactives: top-dose activity change, negative = inhibition, hits mostly inhibitors; 1.3% of 340,000 active; AID 485314, 2010; also: % is scaled to controls: 0 for no effect and ±100 for the full control effect
#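 Human Pol beta at 10 nM; strand-displacement substrate 50 nM final. Compound exposure 15 min at room temperature before start, reaction 10 min at room temperature.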
# Pol kappa inh = qHTS for Inhibitors of Polymerase Kappa | purified Pol kappa, fluorescent DNA synthesis assay, 10 min | DNA polymerase kappa (Homo sapiens), Q9UBT6 | 0.53% of 400,000 active | Potency, µM (titrated, usually from 107 µM), inactives show top-dose activity, negative = inhibition, hits mostly inhibitors; also: % is scaled to controls: 0 for no effect and ±100 for the full control effect
#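 Here, compound and 10 nM enzyme are combined for 15 min at room temperature; adding 50 nM substrate (final) starts DNA synthesis, tracked by fluorescence at 0 and 10 min against buffer-only wells.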
# FEN1 inh-2 = qHTS Assay for the Inhibitors of FEN1: Confirmatory Assay for Cherry-picked Compounds. Potency, µM, most hits filed as inhibitors. FEN1 flap cleavage, TAMRA/BHQ2 fluorogenic DNA substrate. AID 720498, 2013. shares compounds with FEN1 inh-1. 79% of 880 active; also: nearly all actives have a fitted effect of over 60% in size
# Numbers without * were called inactive; u = inconclusive; x = no result given; [ ] = another dose, or the depositor's remark. Calls follow the shape of the dose curve; as a rule, active = well fitted curve in the direction sought with a large enough effect; inconclusive = small, poorly fitted or top-dose-only effect, or another doubt; inactive = no such curve, though single readings can be large; an effect the other way counts as inactive or inconclusive. Potency is read from the fitted curve at half-maximal effect.
SMILES,WRN helicase inh,POLI inh,FEN1 inh-1,POLH inh,POLB inh,Pol kappa inh,FEN1 inh-2
Cc1c(C(=O)N(C)C2CCCCC2)sc2nc3ccc(N)cc3n12,x,x,x,x,x,-14.9%[60.1 µM],x
NC(=O)C1C(=O)c2ccccc2C1(C[N+](=O)[O-])c1ccccc1 (centres undefined),4.0%[11.6 µM],73.1%,44.7µM*,-14.7%,x,-8.2%,42.6*
COc1cccc2nc3c(C(=O)NCCN(C)C)cccc3cc12,13.5%[11.6 µM],u,12.6µM*,u,x,-45.7%,30.1*
COc1ccc2c(c1)OC(C)(C)C(c1ccccc1)C2c1ccc(OCCN2CCCC2)cc1 (centres undefined),x,x,x,x,x,4.4%[19.4 µM],x
Cc1cccc(C)c1NC(=O)COC(=O)c1ccc([N+](=O)[O-])o1,-4.8%[11.6 µM],u,u,u,7.3%,-5.4%,13.5*
O=C(CCOc1ccccc1)NO,x,13.1%,-2.5%,x,x,3.1%,x
CCN(CC)CCn1c2ccccc2c2cnc(N)c(C#N)c21,-8.2%[57.1 µM],u,u,u,14.1µM*,u,21.3*
COc1cc(/C=N/NC(=O)c2cccc(C(=O)N/N=C/c3ccc(O)c(OC)c3)n2)ccc1O,u,u,u,u,u,-28.5%,1.35*
CCc1cc2c(cc3c(=O)n(CC(=O)NC(C)C)nc(CC)n32)s1,x,30.7%,-4.1%,-13.2%,-1.3%,16.0%,x
COc1ccccc1-[n+]1c(C)cc(/C=C2\Sc3ccccc3N2C)cc1C,u,-11.5%,u,u,u,u,37.9*
NNC(=O)c1oc2nc(-c3ccco3)cc(-c3ccco3)c2c1N,u,u,50.1µM*,u,u,u,37.9*
COc1ccc(N2CC(NC(=O)c3cc4ccccc4o3)CC2=O)cc1OC (centres undefined),x,27.0%,17.4%,-12.5%,-1.1%,-7.6%[60.1 µM],x
CN1C[C@@H]2[C@@H]3C(=O)N(Cc4ccccc4)C(=O)[C@@H]3[C@](C)(C1=O)N2C(=O)c1ccccc1,-6.1%,15.4%,17.8%,-3.5%,x,-7.7%,x
O=[N+]([O-])c1ccc(-c2cc3ccccc3[nH]2)cc1,x,29.2%,6.7%,x,x,7.5%,x
CN1C2CCC1/C(=C\c1ccc(F)cc1)C(=O)/C2=C/c1ccc(F)cc1,1.0%,11.4%,-4.5%,-4.5%,-0.7%,-0.1%,x
COc1cccc(-c2nc(NCCN3CCOCC3)c3ccccc3n2)c1O,-18.7%[57.1 µM],u,39.8µM*,u,u,-16.7%,u
O=C(OCCc1ccccc1)c1cc(O)c(O)c(O)c1,u,u,39.8µM*,4.5%,x,44.7µM*,37.9*
CN(C)CCCNc1cc(O)c2ncccc2c1,x,6.31µM*,-26.9%,-5.2%,x,-12.9%,37.9*
COc1ccc(CCNc2c3ccccc3nc3ccccc23)cc1OC,-4.0%[11.6 µM],u,50.1µM*,u,6.31µM*,u,u
Cc1c(C(=O)Nc2cccc(C#N)c2)sc2nc3n(c(=O)c12)CCCCC3,x,14.6%,27.8%,-4.0%,1.7%,-5.7%,x
CCC(=O)Nc1ccc(NC(=O)CSc2nnc(-c3ccco3)n2CC)cc1,2.2%,90.6%,3.6%,-2.9%,u,4.7%,x
O=C(COc1ccccc1F)Nc1ccc(OCc2cc(=O)n3ccccc3n2)cc1,x,-8.6%,13.4%,u,8.1%,-14.8%[60.1 µM],x
